Source: PubChem BioAssay (NCATS)
Results filed as inconclusive are left out. Active and inactive are the calls of the source. The call rests on the fitted dose curve; in most records, active means well fitted curve in the direction sought with a large enough effect; inconclusive means small, poorly fitted or top-dose-only effect, or another doubt; inactive means no such curve, though single readings can be large; an effect the other way counts as inactive or inconclusive. Where a SMILES comes first, the peptide text is derived from it.

Columns and labels:
[1] = qHTS of pediatric cancer cell lines to identify multiple opportunities for drug repurposing: Primary screen for TC32 cells (AID 1347089); further: nearly all actives have a fitted effect of over 60% in size; on activity change, negative = cytotoxic: on the % scale 0 is the no-effect control and ±100 the full control effect
Outline: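 Luminescent ATP read-out (CellTiter-Glo) of metabolically active TC32 cells after 48 h exposure. Concentration-response curves came from 11-point (MIPE, 0.78 nM–46 µM) or 8-point (NPC, 0.59 nM–46 µM) primary titrations; follow-up used 11 points.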

[2] = qHTS of pediatric cancer cell lines to identify multiple opportunities for drug repurposing: Primary screen for DAOY cells (AID 1347090); further: nearly all actives have a fitted effect of over 55% in size;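 on activity change, negative = cytotoxic: series mostly up to about 46 µM; plate controls were DMSO for no effect and bortezomib for full effect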
Outline: (§1)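 Eight- or eleven-point concentration series, 48 h treatment at 37 degrees C in growth media; readout CellTiter-Glo luminescence. Potency and efficacy were taken from the concentration-response curves.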

[3] = qHTS of pediatric cancer cell lines to identify multiple opportunities for drug repurposing: Primary screen for SJ-GBM2 cells (AID 1347091);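 on activity change, negative = cytotoxic: plate controls were DMSO neutral control for no effect and bortezomib for full effect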
Outline: as §1

[4] = qHTS of pediatric cancer cell lines to identify multiple opportunities for drug repurposing: Primary screen for A673 cells (AID 1347092); further: nearly all actives have a fitted effect of over 45% in size; on activity change, negative = cytotoxic: on the % scale 0 is the no-effect control and ±100 the full control effect
Outline: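 Cell viability of A673 measured by CellTiter-Glo ATP luminescence after 48 hours compound exposure. Dilution series spanned 0.78 nM to 46 µM (MIPE, 11-point) or 0.59 nM to 46 µM (NPC, 8-point); bortezomib 2.3 uM positive control.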

[5] = qHTS of pediatric cancer cell lines to identify multiple opportunities for drug repurposing: Primary screen for SK-N-MC cells (AID 1347093);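 on activity change, negative = cytotoxic: series mostly up to about 46 µM; plate controls were DMSO neutral control for no effect and bortezomib for full effect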
Outline: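 Metabolically active cells were quantified by ATP-dependent luminescence (CellTiter-Glo, 15 min at room temperature) following 48 h treatment. Cells had been plated at 500-1,000 per well and settled for 5 h beforehand.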

[6] = qHTS of pediatric cancer cell lines to identify multiple opportunities for drug repurposing: Primary screen for BT-37 cells (AID 1347094);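 on activity change, negative = cytotoxic: series mostly up to about 57 µM; plate controls were DMSO for no effect and bortezomib for full effect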
Outline: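 Plated cells (500-1,000 per well, growth media) were allowed to settle for 5 hours, treated with compound dilutions for 48 hours, then lysed with CellTiter-Glo for 15 min at room temperature before luminescence reading.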
Potency means the concentration at half of the fitted maximal effect.

COc1ccccc1OCC1CNC(=O)O1 (centres undefined)
inactive: Potency [1] | Potency [2] | Potency [3] | Potency [4] | Potency [5] | Potency [6]

Cc1c(N)cccc1C(F)(F)F
inactive: Potency [1] | Potency [2] | Potency [3] | Potency [4] | Potency [5] | Potency [6]

C/C(=N\O)[C@@H](C)NCC(C)(C)CN[C@H](C)/C(C)=N/O
inactive: Potency [1] | Potency [2] | Potency [3] | Potency [4] | Potency [5] | Potency [6]

O=C(CS(=O)Cc1ccco1)NC/C=C\COc1cc(CN2CCCCC2)ccn1 (centres undefined)
inactive: Potency [1] | Potency [2] | Potency [3] | Potency [4] | Potency [5] | Potency [6]

O=C(CCCCC(=O)Nc1c(I)cc(I)c(C(=O)O)c1I)Nc1c(I)cc(I)c(C(=O)O)c1I
inactive: Potency [1] | Potency [2] | Potency [3] | Potency [4] | Potency [5] | Potency [6]

O=C(O)CCCC[C@@H]1SC[C@@H]2NC(=O)N[C@@H]21
inactive: Potency [1] | Potency [2] | Potency [3] | Potency [4] | Potency [5] | Potency [6]

CC(C)(C)C(=O)OCOC(=O)C1N2C(=O)CC2S(=O)(=O)C1(C)C (centres undefined)
inactive: Potency [1] | Potency [2] | Potency [3] | Potency [4] | Potency [5] | Potency [6]

CCCCC(O)/C=C(C)/C=C/C=C/C(=O)N1CCCC1=O (centres undefined)
inactive: Potency [1] | Potency [2] | Potency [3] | Potency [4] | Potency [5] | Potency [6]

CC(=O)c1cc2ccccc2s1
inactive: Potency [1] | Potency [2] | Potency [3] | Potency [4] | Potency [5] | Potency [6]

Cc1nc([N+](=O)[O-])cn1-c1ccc([N+](=O)[O-])cc1
inactive: Potency [1] | Potency [2] | Potency [3] | Potency [4] | Potency [5] | Potency [6]

CN1CC[C@H](c2c(O)cc(O)c3c(=O)cc(-c4ccccc4Cl)oc23)[C@H](O)C1
active: Potency [1] 592 nM | Potency [2] 531 nM | Potency [3] 106 nM | Potency [4] 106 nM | Potency [5] 266 nM | Potency [6] 347 nM

CCOC(=O)OCC/C(SC(=O)OCC)=C(\C)N(C=O)Cc1cnc(C)nc1N
inactive: Potency [1] | Potency [2] | Potency [3] | Potency [4] | Potency [5] | Potency [6]

CC(C)(Oc1ccc(Cl)cc1)C(=O)OCCCOC(=O)C(C)(C)Oc1ccc(Cl)cc1
inactive: Potency [1] | Potency [2] | Potency [3] | Potency [4] | Potency [5] | Potency [6]

CCOC(=O)C(=O)c1csc(NC=O)n1
inactive: Potency [1] | Potency [2] | Potency [3] | Potency [4] | Potency [5] | Potency [6]

CCO[C@H](Cc1ccc(OCCc2ccc(OS(C)(=O)=O)cc2)cc1)C(=O)O
inactive: Potency [1] | Potency [2] | Potency [3] | Potency [4] | Potency [5] | Potency [6]

CCOC(=O)C(=O)CCCCCCl
inactive: Potency [1] | Potency [2] | Potency [3] | Potency [4] | Potency [5] | Potency [6]

Oc1ccccc1
inactive: Potency [1] | Potency [2] | Potency [3] | Potency [4] | Potency [5] | Potency [6]

C[N+](C)(CCOc1ccccc1)Cc1cccs1
inactive: Potency [1] | Potency [2] | Potency [3] | Potency [4] | Potency [5] | Potency [6]

CCCCCC1Nc2cc(C(F)(F)F)c(S(N)(=O)=O)cc2S(=O)(=O)N1 (centres undefined)
inactive: Potency [1] | Potency [2] | Potency [3] | Potency [4] | Potency [5] | Potency [6]

Cc1oc(=O)oc1COC(=O)[C@@H]1N2C(=O)[C@@H](NC(=O)[C@H](N)c3ccccc3)[C@H]2SC1(C)C
inactive: Potency [1] | Potency [2] | Potency [3] | Potency [4] | Potency [5] | Potency [6]

O=C1Nc2cc(Cl)ccc2Oc2ccccc21
inactive: Potency [1] | Potency [2] | Potency [3] | Potency [4] | Potency [5] | Potency [6]

CO/N=C(\C(=O)O)c1csc(NC(=O)CCl)n1
inactive: Potency [1] | Potency [2] | Potency [3] | Potency [4] | Potency [5] | Potency [6]

COc1ccc2nc(SCc3ncc(C)c(OC)c3C)[nH]c2c1
inactive: Potency [1] | Potency [2] | Potency [3] | Potency [4] | Potency [5] | Potency [6]

CCOc1ncc(F)c(=O)[nH]1
inactive: Potency [1] | Potency [2] | Potency [3] | Potency [4] | Potency [5] | Potency [6]

CC(=O)N[C@@H](CO)C(=O)N[C@@H](CC(=O)O)C(=O)N[C@@H](CCCCN)C(=O)N1CCC[C@H]1C(=O)O (Ac-SDKP-OH)
inactive: Potency [1] | Potency [2] | Potency [3] | Potency [4] | Potency [5] | Potency [6]

Oc1ccccc1-c1nnco1
inactive: Potency [1] | Potency [2] | Potency [3] | Potency [4] | Potency [5] | Potency [6]

CCCCC(=O)OCC(=O)[C@H]1[C@H](C)C[C@H]2[C@@H]3C[C@H](F)C4=CC(=O)C=C[C@]4(C)[C@@]3(F)[C@@H](O)C[C@@]21C
inactive: Potency [1] | Potency [2] | Potency [3] | Potency [4] | Potency [5] | Potency [6]

CC1CN(c2cc3c(cc2F)c(=O)c(C(=O)O)cn3-c2ccc(F)cc2F)CCN1 (centres undefined)
inactive: activity change, negative = cytotoxic [1] -4% [at 4.81 µM] | activity change, negative = cytotoxic [2] 0.682% [at 4.84 µM] | activity change, negative = cytotoxic [3] 78.3% [at 4.84 µM] | activity change, negative = cytotoxic [4] -9.43% [at 4.84 µM] | activity change, negative = cytotoxic [5] 32.9% [at 4.84 µM] | activity change, negative = cytotoxic [6] 1.04% [at 6.03 µM]

CC(=O)N(CC(=O)N(C)C)c1ccccc1
inactive: Potency [1] | Potency [2] | Potency [3] | Potency [4] | Potency [5] | Potency [6]
